# “And” between values parts separate entries of the source, which are not always exact repeats. Equal entries are not always repeated. Hit rate of the full screen: of about 5,500 compounds, about 2,000 (36%) were called active. About 18% were inconclusive and are not listed. The list shows a part of the results. A number with no mark means an inactive call. Cut-off read from the data, not from the text of the source: active = normalized growth mostly below about 0.91 (no sharp cut-off); inconclusive = no clear call, values can overlap the other calls; inactive = mostly above about 0.92.
# Assay: chemical genetic growth profiling, strain panel (AID 1159580);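 note: tested at 20 µM; growth read once vehicle control cultures reached saturation at 30 °C; 1 = growth at the plate median or of vehicle wells; lower values mean less growth of the strain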
# Settings: S. cerevisiae deletion strains, growth OD
compound,measurement,setting,value
CC(=O)O[C@@H]1CC2C(C)(C)C(=O)CC[C@]2(C)C2CC[C@@]3(C)[C@H](c4ccoc4)OC(=O)C4OC43[C@@]21C (some centres not stated),normalized growth,"locus YAL013W, strain DEP1, active compounds read low",1.01
same,normalized growth,"locus YAL021C, strain ccr4, active compounds read low",1.01
same,normalized growth,"locus YAL026C, strain drs2, active compounds read low",0.982
same,normalized growth,"locus YAL030W, strain snc1, active compounds read low",0.987
same,normalized growth,"locus YBL061C, strain skt5, active compounds read low",0.98
same,normalized growth,"locus YBR009C, strain hhf1, active compounds read low",0.985
same,normalized growth,"locus YBR021W, strain FUR4, active compounds read low",0.953
same,normalized growth,"locus YBR023C, strain chs3, active compounds read low",0.992
same,normalized growth,"locus YBR171W, strain sec66, active compounds read low",0.952
same,normalized growth,"locus YBR229C, strain ROT2, active compounds read low",1
same,normalized growth,"locus YBR231C, strain swc5, active compounds read low",1.01
same,normalized growth,"locus YBR279W, strain paf1, active compounds read low",0.991
same,normalized growth,"locus YCL011C, strain gbp2, active compounds read low",0.977
same,normalized growth,"locus YCL016C, strain dcc1, active compounds read low",1.03
same,normalized growth,"locus YCL029C, strain bik1, active compounds read low",1.02
same,normalized growth,"locus YCL069W, strain vba3, active compounds read low",0.96
same,normalized growth,"locus YCR088W, strain abp1, active compounds read low",0.973
same,normalized growth,"locus YDL005C, strain med2, active compounds read low",0.968
same,normalized growth,"locus YDL035C, strain GPR1, active compounds read low",0.985
same,normalized growth,"locus YDL040C, strain nat1, active compounds read low",0.976
same,normalized growth,"locus YDL074C, strain BRE1, active compounds read low",0.985
same,normalized growth,"locus YDL101C, strain DUN1, active compounds read low",1.01
same,normalized growth,"locus YDL134C, strain PPH21, active compounds read low",0.992
same,normalized growth,"locus YDL185W, strain tfp1, active compounds read low",1.01
same,normalized growth,"locus YDL192W, strain arf1, active compounds read low",1.01
same,normalized growth,"locus YDR001C, strain nth1, active compounds read low",0.981
same,normalized growth,"locus YDR069C, strain doa4, active compounds read low",0.943
same,normalized growth,"locus YDR101C, strain arx1, active compounds read low",0.994
same,normalized growth,"locus YDR137W, strain rgp1, active compounds read low",0.968
same,normalized growth,"locus YDR159W, strain sac3, active compounds read low",0.917
same,normalized growth,"locus YDR162C, strain NBP2, active compounds read low",0.981
same,normalized growth,"locus YDR195W, strain ref2",0.972
same,normalized growth,"locus YDR297W, strain sur2, active compounds read low",0.98
same,normalized growth,"locus YDR318W, strain mcm21, active compounds read low",1
same,normalized growth,"locus YDR334W, strain swr1, active compounds read low",0.98
same,normalized growth,"locus YDR335W, strain msn5, active compounds read low",0.981
same,normalized growth,"locus YDR388W, active compounds read low",1.01
same,normalized growth,"locus YDR392W, strain spt3, active compounds read low",0.897
same,normalized growth,"locus YDR502C, strain sam2, active compounds read low",1.02
same,normalized growth,"locus YEL003W, strain gim4, active compounds read low",0.965
same,normalized growth,"locus YEL037C, strain rad23, active compounds read low",0.978
same,normalized growth,"locus YEL061C, strain CIN8 (second series), active compounds read low",0.961
same,normalized growth,"locus YEL061C, strain CIN8, active compounds read low",1
same,normalized growth,"locus YER015W, strain faa2, active compounds read low",1
same,normalized growth,"locus YER016W, strain bim1, active compounds read low",0.972
same,normalized growth,"locus YER110C, active compounds read low",1.02
same,normalized growth,"locus YER111C, strain swi4, active compounds read low",0.961
same,normalized growth,"locus YER155C, strain BEM2 (second series), active compounds read low",1.01
same,normalized growth,"locus YER155C, strain BEM2, active compounds read low",0.978
same,normalized growth,"locus YER167W, strain BCK2, active compounds read low",0.993
same,normalized growth,"locus YFR010W, strain ubp6, active compounds read low",0.958
same,normalized growth,"locus YGL078C, strain dbp3, active compounds read low",1.01
same,normalized growth,"locus YGL086W, strain mad1, active compounds read low",1.01
same,normalized growth,"locus YGL167C, strain pmr1, active compounds read low",0.989
same,normalized growth,"locus YGL173C, strain kem1, active compounds read low",0.957
same,normalized growth,"locus YGL227W, strain vid30, active compounds read low",0.975
same,normalized growth,"locus YGL240W, strain doc1, active compounds read low",0.979
same,normalized growth,"locus YGL248W, strain PDE1, active compounds read low",0.998
same,normalized growth,"locus YGL253W, strain hxk2, active compounds read low",0.874 (active)
same,normalized growth,"locus YGR135W, strain pre9, active compounds read low",1.03
same,normalized growth,"locus YGR252W, strain gcn5, active compounds read low",0.959
same,normalized growth,"locus YHR013C, strain ard1, active compounds read low",0.979
same,normalized growth,"locus YHR027C, strain rpn1, active compounds read low",0.987
same,normalized growth,"locus YHR030C, strain SLT2, active compounds read low",1.01 and 0.997
same,normalized growth,"locus YHR079C, strain IRE1 (second series), active compounds read low",1.02
same,normalized growth,"locus YHR079C, strain IRE1, active compounds read low",0.987
same,normalized growth,"locus YHR094C, strain hxt1, active compounds read low",1.02
same,normalized growth,"locus YHR129C, strain ARP1, active compounds read low",0.999
same,normalized growth,"locus YHR142W, strain chs7, active compounds read low",0.96
same,normalized growth,"locus YHR200W, strain rpn10, active compounds read low",1
same,normalized growth,"locus YIL066C, strain RNR3, active compounds read low",0.982
same,normalized growth,"locus YIL073C, strain SPO22, active compounds read low",1.01
same,normalized growth,"locus YIL125W, strain kgd1, active compounds read low",0.998
same,normalized growth,"locus YIR030C, strain dcg1, active compounds read low",1.01
same,normalized growth,"locus YJL092W, strain hpr5, active compounds read low",0.973
same,normalized growth,"locus YJL095W, strain BCK1 (second series), active compounds read low",0.993
same,normalized growth,"locus YJL095W, strain BCK1, active compounds read low",0.994 and 0.967
same,normalized growth,"locus YJL115W, strain asf1, active compounds read low",0.99
same,normalized growth,"locus YJL129C, strain trk1, active compounds read low",0.928
same,normalized growth,"locus YJL134W, strain LCB3, active compounds read low",0.999
same,normalized growth,"locus YJL154C, strain vps35, active compounds read low",0.984
same,normalized growth,"locus YJL164C, strain tpk1, active compounds read low",1.01
same,normalized growth,"locus YJL166W, strain qcr8, active compounds read low",0.977
same,normalized growth,"locus YJL168C, strain set2, active compounds read low",1.02
same,normalized growth,"locus YJL187C, strain SWE1 (second series), active compounds read low",1.01
same,normalized growth,"locus YJR066W, strain TOR1, active compounds read low",0.95
same,normalized growth,"locus YJR075W, strain HOC1, active compounds read low",0.992
same,normalized growth,"locus YKL009W, strain mrt4, active compounds read low",0.98
same,normalized growth,"locus YKL068W, active compounds read low",1
same,normalized growth,"locus YKL085W, strain MDH1 (second series), active compounds read low",1.01
same,normalized growth,"locus YKL085W, strain MDH1, active compounds read low",1.01
same,normalized growth,"locus YKL160W, strain elf1, active compounds read low",1.03
same,normalized growth,"locus YKL190W, strain CNB1, active compounds read low",1
same,normalized growth,"locus YKR001C, strain vps1, active compounds read low",0.987
same,normalized growth,"locus YKR026C, strain gcn3, active compounds read low",0.966
same,normalized growth,"locus YKR091W, strain srl3, active compounds read low",0.996
same,normalized growth,"locus YLL001W, strain dnm1, active compounds read low",0.959
same,normalized growth,"locus YLL026W, active compounds read low",0.989
same,normalized growth,"locus YLL041C, strain sdh2, active compounds read low",1
same,normalized growth,"locus YLR027C, strain aat2, active compounds read low",1
same,normalized growth,"locus YLR039C, strain RIC1, active compounds read low",1.03
same,normalized growth,"locus YLR058C, strain SHM2, active compounds read low",1
same,normalized growth,"locus YLR102C, strain apc9, active compounds read low",1.01
same,normalized growth,"locus YLR113W, strain HOG1, active compounds read low",1.02
same,normalized growth,"locus YLR221C, strain rsa3, active compounds read low",0.946
same,normalized growth,"locus YLR258W, strain gsy2, active compounds read low",0.988
same,normalized growth,"locus YLR262C, strain YPT6 (second series), active compounds read low",0.97
same,normalized growth,"locus YLR262C, strain YPT6, active compounds read low",1.01
same,normalized growth,"locus YLR268W, strain sec22, active compounds read low",0.994
same,normalized growth,"locus YLR320W, strain mms22, active compounds read low",0.969
same,normalized growth,"locus YLR342W, strain FKS1 (second series), active compounds read low",1
same,normalized growth,"locus YLR342W, strain FKS1, active compounds read low",0.977
same,normalized growth,"locus YLR357W, strain rsc2, active compounds read low",1.02
same,normalized growth,"locus YLR370C, strain arc18, active compounds read low",0.957
same,normalized growth,"locus YLR371W, strain rom2, active compounds read low",1
same,normalized growth,"locus YLR384C, strain iki3, active compounds read low",0.976
same,normalized growth,"locus YLR418C, strain cdc73, active compounds read low",0.979
same,normalized growth,"locus YML016C, strain PPZ1, active compounds read low",0.994
same,normalized growth,"locus YML032C, strain rad52, active compounds read low",0.995
same,normalized growth,"locus YML120C, strain ndi1, active compounds read low",1.01
same,normalized growth,"locus YML124C, strain tub3, active compounds read low",1
same,normalized growth,"locus YMR058W, strain fet3, active compounds read low",0.991
same,normalized growth,"locus YMR078C, strain ctf18, active compounds read low",1.01
same,normalized growth,"locus YMR125W, strain sto1, active compounds read low",0.978
same,normalized growth,"locus YMR129W, active compounds read low",0.985
same,normalized growth,"locus YMR205C, strain PFK2, active compounds read low",1
same,normalized growth,"locus YMR223W, strain ubp8, active compounds read low",1.01
same,normalized growth,"locus YMR231W, strain pep5, active compounds read low",0.966
same,normalized growth,"locus YMR307W, strain GAS1, active compounds read low",0.937
same,normalized growth,"locus YNL067W, strain RPL9B, active compounds read low",1.01
same,normalized growth,"locus YNL071W, strain lat1, active compounds read low",0.989
same,normalized growth,"locus YNL153C, strain GIM3, active compounds read low",1.01
same,normalized growth,"locus YNL183C, strain NPR1, active compounds read low",0.982
same,normalized growth,"locus YNL209W, strain ssb2, active compounds read low",0.997
same,normalized growth,"locus YNL233W, strain BNI4, active compounds read low",0.997
same,normalized growth,"locus YNL248C, strain rpa49, active compounds read low",0.942
same,normalized growth,"locus YNL250W, strain rad50, active compounds read low",1.01
same,normalized growth,"locus YNL271C, strain bni1, active compounds read low",1.01
same,normalized growth,"locus YNL298W, strain CLA4, active compounds read low",1.01
same,normalized growth,"locus YNL307C, strain MCK1, active compounds read low",1.02
same,normalized growth,"locus YNL322C, strain KRE1 (second series), active compounds read low",0.985
same,normalized growth,"locus YNR049C, strain mso1, active compounds read low",0.98
same,normalized growth,"locus YNR052C, strain pop2, active compounds read low",1.01
same,normalized growth,"locus YOL012C, strain htz1",0.799
same,normalized growth,"locus YOL147C, strain pex11, active compounds read low",1.01
same,normalized growth,"locus YOR001W, strain rrp6, active compounds read low",0.925
same,normalized growth,"locus YOR061W, strain CKA2, active compounds read low",0.985
same,normalized growth,"locus YOR069W, strain VPS5, active compounds read low",1.01
same,normalized growth,"locus YOR070C, strain gyp1, active compounds read low",0.989
same,normalized growth,"locus YOR080W, strain dia2, active compounds read low",0.976
same,normalized growth,"locus YOR083W, strain WHI5, active compounds read low",1.03
same,normalized growth,"locus YOR106W, strain vam3, active compounds read low",1
same,normalized growth,"locus YOR136W, strain idh2, active compounds read low",1.02
same,normalized growth,"locus YOR144C, strain elg1, active compounds read low",1
same,normalized growth,"locus YOR184W, strain ser1, active compounds read low",0.989
same,normalized growth,"locus YOR231W, strain MKK1, active compounds read low",1.01
same,normalized growth,"locus YOR265W, strain rbl2, active compounds read low",0.979
same,normalized growth,"locus YOR270C, strain vph1, active compounds read low",0.835
same,normalized growth,"locus YOR290C, strain snf2, active compounds read low",1.01
same,normalized growth,"locus YOR316C, strain cot1, active compounds read low",1.02
same,normalized growth,"locus YPL051W, strain arl3, active compounds read low",0.964
same,normalized growth,"locus YPL055C, strain LGE1, active compounds read low",0.963
same,normalized growth,"locus YPL078C, strain atp4, active compounds read low",1.03
same,normalized growth,"locus YPL106C, strain sse1, active compounds read low",1.01
same,normalized growth,"locus YPL240C, strain hsp82, active compounds read low",0.978
same,normalized growth,"locus YPL241C, strain CIN2, active compounds read low",0.999
same,normalized growth,"locus YPL256C, strain CLN2, active compounds read low",1.01
same,normalized growth,"locus YPR119W, strain clb2, active compounds read low",1.01
same,normalized growth,"locus YPR141C, strain kar3, active compounds read low",1.01
same,normalized growth,"locus YPR163C, strain tif3, active compounds read low",1.01
same,normalized growth,"locus YPR167C, strain met16, active compounds read low",1.01
same,normalized growth,"strain wtn01, active compounds read low",0.977
